KB-V1 cytotox = kills drug-selected multidrug resistant KB-V1 cells | KB-V1 MDR cells viability, CellTiter-Glo, 72 h | AID 1347076 | Potency, µM (titrated, usually from 46.1 µM), most hits filed as cytotoxic | 3.4% of 400,000 active; also: nearly all actives have a fitted effect of over 60% in size
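Readout: CellTiter-Glo luminescence, 10 min after addition. Cells: KB-V1 MDR subline, 72 h at 37 degrees C with compound. Analysis: corrected, normalized data fitted to concentration-effect curves.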
SW480 rerep = induces DNA re-replication in SW480 colon adenocarcinoma cells. Potency, µM (highest dose often 46.1 µM), usual class: activators. SW480 DNA re-replication, Hoechst DNA content imaging, 48 h. 1.8% of 340,000 active. AID 624297; also: nearly all actives have a fitted effect of over 55% in size
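Cells (250 per well) received 23 nL compound or DMSO by pin tool and were kept 48 hr at 37 C, 5% CO2. Nuclei were then stained with Hoechst for 40 min and scanned for DNA content.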
KB-3-1 cytotox = KB-3-1 parental cell cytotoxicity | 1.4% of 400,000 active | KB-3-1 viability, CellTiter-Glo ATP luminescence, 72 h | AID 1347075 | Potency, µM (highest dose often 46.1 µM), hits mostly cytotoxic; also: nearly all actives have a fitted effect of over 60% in size
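Cytotoxicity measured as CellTiter-Glo luminescence after 72 h at 37 C. Compound titrations were pinned onto drug-naive KB-3-1 parental adenocarcinoma cells grown in DMEM with 10% FBS, and normalized data fitted to concentration-response curves.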
ELG1 repair inh = inhibitors of ELG1-dependent DNA repair in HEK293T cells; HEK293T ELG1-luciferase reporter, luminescence, 16 h; DNA damage induced by 5-fluorouridine; Potency, µM (top dose mostly 46.1 µM), usual class: inhibitors; 2.3% of 330,000 active; AID 504467; also: nearly all actives have a fitted effect of over 55% in size
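Luminescence from the luciferase reporter, measured 30 min after ONE-Glo reagent at room temperature, was the read-out. Beforehand, 2,000 cells per well were exposed for 16 hr at 37 °C to 5-fluorouridine together with compound or vehicle.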
MCF10A rereplic = DNA re-replication induction in MCF 10a cells; MCF 10A DNA re-replication, Hoechst nuclear intensity, 48 h; Potency, µM (series often up to 46.1 µM), hits mostly activators; 2.9% of 350,000 active; AID 624296; also: nearly all actives have a fitted effect of over 50% in size
Numbers stand for hits; i = inactive; ? = inconclusive; nt = no result shown; ! = not confirmed by another sample; [ ] = remark or other dose. A selection: hits, their analogues and other compounds. The true share with any hit is near 8.1%. Calls follow the shape of the dose curve; as a rule, active = well fitted curve in the direction sought with a large enough effect; inconclusive = small, poorly fitted or top-dose-only effect, or another doubt; inactive = no such curve, though single readings can be large; an effect the other way counts as inactive or inconclusive.

SMILES | KB-V1 cytotox | SW480 rerep | KB-3-1 cytotox | ELG1 repair inh | MCF10A rereplic
COc1ccc(-c2cc3nc4c(c(N5CCC6(CC5)OCCO6)n3n2)CCC4)cc1 | i | i | ? | ? | i
O=C(OCC(=O)N1CCN(C(=O)c2ccco2)CC1)c1cc(S(=O)(=O)Nc2ccc(Cl)cc2)ccc1O | i | i | i | i | i
COc1ccc(OC)c(CNc2ncnc3onc(-c4ccc(Cl)cc4)c23)c1 | 8.2µM | nt | 5.8µM | nt | nt
O=S(=O)(c1cccc(NC(=S)N2CCN(c3ccc(F)cc3)CC2)c1)C(F)F | i | 18µM | i | ? | ?
O=C(NCc1ccncc1)c1ccc(Br)o1 | i | i | i | i | i
O=C(Nc1cc(S(=O)(=O)Nc2ccc(Cl)cc2)ccc1N1CCCCC1)c1ccc(F)cc1Cl | ? | ? | 16µM | i | i
O=C(Nc1ccccc1-c1nnc(SCc2ccc(Cl)cc2Cl)o1)c1ccccc1 | ? | nt | i | i | i
O=C(COC(=O)Cn1nnc(-c2ccccc2)n1)Nc1ccccc1Br | i | i | i | i | i
Cn1c(C(=O)OCC(=O)NCc2ccc(F)cc2)cc2occc21 | i | i | i | ? | 2.9µM
Cc1ccc(S(=O)(=O)N/N=C\c2ccc3c(c2)OCO3)cc1 | i | i | i | i | i
COc1cccc(/C=C/c2onc(C)c2S(=O)(=O)N2CCC(C(=O)N3CCCCC3)CC2)c1 | i | nt | i | nt | nt
Cc1nc2ccccc2c2c(N)c3ccccc3n12 | i | ? | i | 26µM | i
COc1ccc(C)cc1S(=O)(=O)n1cnc2ccccc21 | ? | ? | 5.17µM | i | ?
CCC(C)Nc1ccc(NC(C)CC)cc1 (centres undefined) | ? | i | ? | ? | 2.6µM
CCOC(=O)[C@@H](C)N(Cc1ccc(OC)cc1)S(=O)(=O)N(Cc1ccccc1)[C@H](C(=O)OC)C(C)C | 9.2µM! | i | ? | i | ?
Cc1ccc(Cn2nnc3c(=O)[nH]c(C4CCN(C(=O)c5cccs5)CC4)nc32)cc1 | i | i | ? | 9.2µM | i
COCCCn1c(=NC(=O)c2ccc3c(c2)OCO3)c(C#N)cc2c(=O)n3cccc(C)c3nc21 | nt | nt | nt | i | nt
COc1cc2c(cc1NC(=O)c1cccc(F)c1)CCCC2 | 23.1µM | i | i | ? | i
CCN(CC)c1ccc(S(=O)(=O)N2CCOCC2)cc1NC(=O)CSc1nncn1C | i | i | i | i | i
O=C(Nc1ccc(NC(=O)c2ccco2)cc1)c1ccco1 | i | i | i | i | i
C(=N\Nc1nc(Nc2ccccc2)nc(Nc2ccccc2)n1)/c1cccnc1 | i | i | ? | 6.5µM | ?
COc1ccc(C2CC(=O)Oc3cc(C)c(Cl)c(C)c32)cc1 (centres undefined) | i | i | i | ? | 18µM
Cc1cc(N2CCOCC2)nc(NCc2ccccc2)n1 | ? | i | i | ? | 7.3µM
OC(c1ccccc1)(c1ccccc1)c1nccc2ccccc12 | 18µM | i | ? | nt | i
COc1ccc(CN(Cc2nc3ccccc3c(=O)[nH]2)C(=O)C(C)(C)C)cc1 | i | i | i | i | i
SMILES | KB-V1 cytotox | SW480 rerep | KB-3-1 cytotox | ELG1 repair inh | MCF10A rereplic
CC(C)Nc1nc(Oc2ccc(Cl)cc2)cc(C(F)(F)F)n1 | i | i | i | i | 23µM
O=C(c1cc(N2C(=O)C3C4CCC(C4)C3C2=O)ccc1Cl)N1CCCCCC1 (centres undefined) | i | i | i | i | ?
Cc1nc2c(c3c1[nH]c1ccccc13)C(O)CC(C)(C)C2 (centres undefined) | 16µM | ? | ? | ? | 18µM
Nc1nc(-c2ccccn2)nc(N)c1Cc1ccc(Cl)cc1Cl | ? | 10.3µM | ? | i | ?
CCC(=O)N1CCc2cc(Br)cc(S(=O)(=O)N3CCC(C(=O)NC(C)(C)C)CC3)c21 | i | i | i | 7.3µM | i
COCCNc1nnnc2c1sc1nc(N3CCOCC3)c3c(c12)CC(C)(C)OC3 | i | i | i | 4.1µM | i
CC(NC(=S)NC1CCCCC1)c1ccc(C(C)(C)C)cc1 (centres undefined) | 12µM | i | ? | i | 5.8µM
COc1ccc(NC(=O)Cc2coc3cc(C)cc(C)c23)c(OC)c1 | i | nt | i | nt | nt
Cc1ccsc1CN(C)C(=O)c1cc(S(=O)(=O)N2CCOCC2)ccc1N1CCCC1 | ? | i | i | i | i
COc1ccc(NC(=O)/C(=C\c2cc(OC)c(OC)cc2[N+](=O)[O-])NC(=O)c2ccccc2)cc1 | i | i | i | i | i
CCOc1ccc(N(Cc2cc3ccc(C)cc3[nH]c2=O)S(=O)(=O)c2ccccc2)cc1 | i | 21µM | 16µM | ? | 21µM
CCN(c1ccccc1)S(=O)(=O)c1ccc(C(=O)Nc2c(C)n(C)n(-c3ccccc3)c2=O)cc1 | i | i | i | i | i
Cc1csc(SCCn2c(N3CCN(c4ccccc4)CC3)nc3c2c(=O)[nH]c(=O)n3C)n1 | 21µM | i | i | ? | ?
CC(C)=CCNc1ncnc2c1c(C#N)cn2C1OC(CO)C(O)C1O (centres undefined) | ? | ? | ? | nt | 15µM
COc1ccc(C(=O)COc2ccc(C(C)=O)cc2OC)cc1OC | ? | i | i | nt | i
O=C(Nc1ccc(Cc2nc3ccccc3s2)cc1)c1ccncc1 | 7.31µM | i | 16.4µM | ? | ?
COc1ccc(NC(=O)N2CCN(c3cccc(C(F)(F)F)c3)CC2)cc1OC | 13µM | i | i | ? | i
O=S(=O)(c1ccccc1)N(F)S(=O)(=O)c1ccccc1 | ? | i | i | i | i
Cc1cc(C)c(C#N)c(SCC(=O)Nc2ccccc2C)n1 | i | i | i | i | i
CCOC(=O)c1sc2nc(CC(=O)OC)nc(NCCN(CC)CC)c2c1C | 9.2µM | i | i | i | i
Cc1cc(/C=N\NC(=O)CC(=O)NC2CCCCC2)c(C)n1-c1ccc(Cl)c(Cl)c1 | ? | i | ? | i | i
CCOc1ccc(NC(=O)CN(C)C(=O)c2cc(-c3ccc(OC)cc3)nc3ccccc23)cc1OCC | ? | i | i | 9.2µM | 16µM
Cc1ccccc1NC(=O)NC1(C(=O)N2CCN(C)CC2)CCCCC1 | i | i | ? | i | i
COc1ccc(CC(=O)Nc2nc(-c3ccc(F)c(F)c3)cs2)cc1 | ? | ? | ? | 21µM | ?
CC(=O)c1c(C)[nH]c(C(=O)COC(=O)CCSc2ccccc2)c1C | ? | i | i | i | i

Compound activity deposited in PubChem by National Center for Advancing Translational Sciences (NCATS).
